# A selection: hits, their analogues and other compounds. The true share with any hit is near 0.44%.
# YopH PTP inh: blocks Yersinia enterocolitica YopH tyrosine phosphatase; inhibition, % (no concentration beside the values); fluorescence Ex485/Em525; 140,000 compounds, 0.16% hits; in the data active = inhibition above about 50%
# RmlC RmlD mix: RmlC/RmlD inhibition, mixture screen | RmlC/RmlD coupled enzyme inhibition, 384-well mixture HTS | inhibition, % at 5.5 µM | 110,000 compounds, 0.39% hits | AID 1532; in the data active = inhibition above about 30%, passing the limit was not always enough
# RmlCD artifact: RmlC/RmlD fluorescence artifact, counter-screen. 360 compounds, 96% hits. RmlC/RmlD assay fluorescence artifact counter-screen. shares compounds with RmlC RmlD mix. calls only; call rule not given here;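 also: compound alone with no enzyme and no substrates present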
# Starred values were filed as active, the others as inactive; i = inactive; nt = not tested or not shown; + = active, no number.
SMILES,YopH PTP inh,RmlC RmlD mix,RmlCD artifact
COc1ccc(/C=N/NC(=O)Nc2cccc3nsnc23)c(OC)c1,-22,39*,+
COc1ccc(-c2cc(=NC(CC(C)C)C(=O)O)c3cc(C)ccc3o2)cc1 (stereo not given),-10,nt,nt
CCOc1cc(NC(=O)c2ccco2)c(OCC)cc1NC(=O)c1cc(OC)c(OC)c(OC)c1,-24,+,+
CCN1CCc2c(sc(N)c2C#N)C1,-18,8,nt
CCOC(=O)N1CCN(CC(O)COCc2cc(OC)c(OC)c(OC)c2)CC1 (stereo not given),-20,nt,nt
c1csc(CN2CCOCC2)c1,-16,-10,nt
O=C(c1ccc([N+](=O)[O-])cc1)n1nc(-c2ccccc2)nc1NCc1ccc(F)cc1,-29,nt,nt
O=C(NCCN1CCOCC1)c1ccc2c(c1)N(Cc1ccccc1)CCS2,-43,18,nt
COc1cccc(OC)c1C(=O)Nc1ccccc1N1CCCC1,-4,13,nt
Cc1coc2c(C)c3oc(=O)c4c(c3cc12)CCCC4,nt,-61,nt
COc1ccccc1Oc1c(C)oc2c(CN3CCN(C)CC3)c(O)ccc2c1=O,-22,nt,nt
O=C(OCc1nnn(Cc2ccccc2)c1-c1c(COC(=O)c2ccccc2)nnn1Cc1ccccc1)c1ccccc1,nt,13,nt
NC(=O)c1cc(-c2ccccc2)sc1NC(=O)CN1CCCCC1,5,nt,nt
CC(C)(C)C1CCc2c(sc(NC(=O)c3ccco3)c2C(N)=O)C1 (stereo not given),-22,64*,+
CCOC(=O)[C@@H]1C(c2c(OC)cc(OC)cc2OC)=NO[C@@H]1C(=O)OCC,-16,nt,nt
CC1CN(C(=O)c2cc3c(=O)n4ccccc4nc3s2)CC(C)O1 (stereo not given),3,53*,+
O=C1c2ccccc2-c2ccc(C(=O)N3CCOCC3)cc21,1,-9,nt
CCn1c(C)nc2cc(C(=O)N/N=C/c3ccc(O)cc3)ccc21,-28,nt,nt
Cc1[nH]n(-c2ccccc2)c(=O)c1C=Nc1cnc2ccccc2c1,-32,44*,+
CCCNc1cc(C)c(C#N)c2nc3ccccc3n12,-11,55,nt
CCNC(=O)c1cc2c(=O)n3cccc(C)c3nc2n(CCc2ccccc2)c1=N,-14,59*,+
CCN(CC)c1ccc(NC(=O)c2cc(OC)cc(OC)c2)c(C)c1,-112,nt,nt
CCOC(=O)Nc1ccc2c(CN3C(=O)NC(CC)(CC)C3=O)cc(=O)oc2c1,-17,38,nt
O=C(O)c1cc2c(ccc3ccccc32)oc1=O,-12,82*,+
CCOC(=O)c1ccc(S(=O)(=O)N2CCC(C(=O)O)CC2)cc1,-24,11,nt
SMILES,YopH PTP inh,RmlC RmlD mix,RmlCD artifact
CCOC(=O)c1cc2c(=O)n3cccc(C)c3nc2n(Cc2ccco2)c1=NC(=O)c1ccccc1,-10,36*,+
CN(C)C(=O)COc1ccc2cc(-c3ccccc3)c(=O)oc2c1,17,55*,+
Cc1ccc(C2OC34CCCCCC3C(C#N)(C(=N)O4)C2(C#N)C#N)cc1 (stereo not given),-8,nt,nt
CC(=O)Oc1ccc2c(=O)c(-c3ccccc3)c(C)oc2c1,nt,80*,+
O=C(c1cc2c(ccc3ccccc32)oc1=O)N1CCCC1,-16,3,nt
C/C(CC(=O)Nc1ccc2c(c1)OCO2)=N\NC(=O)C(c1ccccc1)c1ccccc1,-2,nt,nt
Cc1cccn2c(=O)c3cc(C(=O)NCCc4ccccc4)c(=N)n(CCCn4ccnc4)c3nc12,-16,38*,+
O=C(CSc1nnc(-c2ccncc2)n1Cc1ccccc1)NC1CCCc2ccccc21 (stereo not given),3,nt,nt
COC(=O)C1=C(C)N(c2cc(Cl)cc(Cl)c2)C(=O)C1,-8,7,nt
COc1ccccc1NC(=O)c1ccc(-n2cccn2)nc1,-16,-4,nt
CCC1CCc2c(sc(NC(=O)c3ccco3)c2C(N)=O)C1 (stereo not given),-10,-3,nt
Cc1cc(-c2ccccc2)n(-c2ccc(C(=O)N3CCN(c4ncccn4)CC3)cc2)n1,-28,3,nt
Cn1c(=O)c(/C=C/c2ccccc2)nc2ccccc21,-15,nt,nt
CCOC(=O)c1nn(-c2ccc(F)cc2)c2nc(CC(C)C)c(C#N)c(=O)n12,-20,51*,+
CCCc1cc(=O)[nH]c(SCc2cc(Cl)ccc2OC(F)F)n1,-6,-10,nt
c1ccc(-c2cnc(-c3cccnc3)o2)cc1,-33,20,nt
CN(C(=O)c1ccno1)c1nnc(-c2ccccn2)s1,-19,+,+
CC(=O)N(C)C1=C(N2CCOCC2)C(=O)c2ccccc2C1=O,16,126,nt
COc1ccccc1-c1c(C)oc2c(CN3CCN(CCO)CC3)c(O)ccc2c1=O,-37,nt,i
COC(=O)C1=C(C)N(CCCC(=O)O)C(=O)NC1c1cccc(OC)c1 (stereo not given),nt,-313,nt
Nc1cc(=O)nc(SCC(=O)Nc2cccc3ccccc23)n1CCc1ccccc1,-19,-9,nt
CC(=O)c1ccc(/C=C/c2nc3ccccc3n2C)o1,nt,nt,+
COc1cc(C(=O)Nc2sc3c(c2C(=O)NCc2ccco2)CCCC3)cc(OC)c1OC,-5,-13,nt

# Source: PubChem (several laboratories)
